Compound activity deposited in PubChem by National Center for Advancing Translational Sciences (NCATS).
MCF10A rerep = DNA re-replication induction in MCF 10a cells; MCF 10A DNA re-replication, Hoechst nuclear intensity, 48 h; Potency, µM (doses to about 46.1 µM), for the others: at the highest dose activity, positive = re-replication, hits mostly activators; 2.9% of 350,000 active; further: % of control where 0% means no effect; nearly all actives have a fitted effect of over 50% in size
KB-3-1 tox = KB-3-1 parental cell cytotoxicity. Potency, µM (series often up to 46.1 µM), hits mostly cytotoxic. AID 1347075. 1.4% of 400,000 active. KB-3-1 viability, CellTiter-Glo ATP luminescence, 72 h; further: on the % scale 0 is the no-effect control and ±100 the full control effect; nearly all actives have a fitted effect of over 60% in size
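Cytotoxicity measured as CellTiter-Glo luminescence after 72 h at 37 C. Compound titrations were pinned onto drug-naive KB-3-1 parental adenocarcinoma cells grown in DMEM with 10% FBS, and normalized data fitted to concentration-response curves.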
KB-V1 cytotox = kills drug-selected multidrug resistant KB-V1 cells. AID 1347076. KB-V1 MDR cells viability, CellTiter-Glo, 72 h. Potency, µM (series often up to 46.1 µM), actives largely listed as cytotoxic. 3.4% of 400,000 active; further: on the % scale 0 is the no-effect control and ±100 the full control effect; nearly all actives have a fitted effect of over 60% in size
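Cytotoxicity toward P-gp-expressing KB-V1 cells was determined as loss of CellTiter-Glo luminescence after 72 h at 37 degrees C. Compounds were tested in quantitative HTS format across a concentration range, with curves fitted to normalized data.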
HT1080-NT tox = kills 2HG-producing HT-1080-NT fibrosarcoma cells | 1.6% of 360,000 active | Potency, µM (titrated, usually from 46.1 µM), for the others: at the highest dose activity, negative = less viability, hits mostly cytotoxic | HT-1080-NT fibrosarcoma viability, CellTiter-Glo ATP luminescence, 48 h;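 further: NT is the 2HG producing partner of a matched IDH1 knockdown line; 0% = DMSO-treated cells and -100% = media-only wells without cells; nearly all actives have a fitted effect of over 55% in size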
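Luminescent CellTiter-Glo readout after 48 hours of compound exposure at 37 degrees C defined viability of HT-1080-NT cells. Activity was normalized to DMSO wells and cell-free media wells; concentration-response curves were fitted and assigned curve classes.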
SW480 rerep = DNA re-replication induction in SW480 cells; AID 624297; SW480 DNA re-replication, Hoechst DNA content imaging, 48 h; 1.8% of 340,000 active; Potency, µM (doses to about 46.1 µM), inactives show at the top dose re-replication activation, actives largely listed as activators; further: % of control where 0% means no effect; nearly all actives have a fitted effect of over 55% in size
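Treated cells incubate 48 hr (37 C, 5% CO2), are stained 40 min with Hoechst, and nuclear fluorescence is enumerated; a rise in nuclei with high DNA signal marks re-replication.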
HT1080 IDH1KD tx = HT-1080 IDH1 knockdown cell toxicity (counter line). HT-1080 IDH1 knockdown viability, ATP luminescence, 48 h. Potency, µM (series often up to 46.1 µM), inactives show at the top dose activity, negative = toxicity, most hits filed as cytotoxic. 2% of 360,000 active. AID 686971;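 further: 0% = DMSO wells and -100% = cell-free medium wells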
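HT-1080-IDH1KD cells (IDH1 knocked down), 750/well in RPMI with 5% FBS, treated with compound 48 h at 37 degrees C. Viability by CellTiter-Glo luminescence, normalised to DMSO and no-cell wells; concentration-response curves classed.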
* hit, by the source's call; [ ] = another dose, or the depositor's remark. Hits are enriched below; roughly 8% of the tested compounds scored in any of these assays. The call rests on the fitted dose curve; in most records, active means well fitted curve in the direction sought with a large enough effect; inconclusive means small, poorly fitted or top-dose-only effect, or another doubt; inactive means no such curve, though single readings can be large; an effect the other way counts as inactive or inconclusive. Potency means the concentration at half of the fitted maximal effect.

What do the screens show for `Cc1cccc(NC(=O)C2CCN(S(=O)(=O)c3ccc4c(c3)CCCN4C(=O)C3CCC3)CC2)c1`?
KB-3-1 tox: inactive; KB-V1 cytotox: inactive

What do the screens show for `CC1CC(C)CN(S(=O)(=O)c2ccc(C(=O)Nc3nnc(-c4cccs4)o3)cc2)C1` (centres undefined)?
MCF10A rerep: inconclusive; KB-3-1 tox: inconclusive; KB-V1 cytotox: 12.6µM*; HT1080-NT tox: 14.1µM*; SW480 rerep: 24.6%[9.22 µM]; HT1080 IDH1KD tx: inconclusive

What do the screens show for `CCc1nc2nc(C)c(NS(=O)(=O)c3ccc(C(C)(C)C)cc3)c(=O)n2[nH]1`?
KB-3-1 tox: inactive; KB-V1 cytotox: inactive

What do the screens show for `NC(=O)c1c(N)sc(=S)n1-c1ccccc1`?
MCF10A rerep: 6.51µM*; KB-3-1 tox: inactive; KB-V1 cytotox: inactive; HT1080-NT tox: 0.1%; SW480 rerep: -1.4%[9.22 µM]; HT1080 IDH1KD tx: 1.7%

What do the screens show for `Cc1ccc(CS/C(Nc2ccccc2C)=C(\C#N)C(=O)NCc2ccco2)c(C)c1`?
MCF10A rerep: inconclusive; KB-3-1 tox: inconclusive; KB-V1 cytotox: 14.6µM*; HT1080-NT tox: -10.5%; SW480 rerep: 13.9%; HT1080 IDH1KD tx: -14.1%

Results for COc1ccccc1N1CCN(C(=O)c2cc3c(=O)n(C)c4ccccc4c3s2)CC1 ?
KB-3-1 tox: inactive; KB-V1 cytotox: inconclusive

What do the screens show for `Cc1cccc(NC(NC(=O)c2ccccc2[N+](=O)[O-])C(Cl)(Cl)Cl)c1` (centres undefined)?
MCF10A rerep: -3.1%; KB-3-1 tox: inactive; KB-V1 cytotox: 23.1µM*; HT1080-NT tox: 9.9%; SW480 rerep: 4.5%; HT1080 IDH1KD tx: 0.0%

Results for O=C(Nc1ccc2oc(=O)ccc2c1)c1ccc(-c2cccc([N+](=O)[O-])c2)o1 ?
MCF10A rerep: inconclusive; KB-3-1 tox: 25.9µM*; KB-V1 cytotox: inactive; HT1080-NT tox: 10.3µM*; SW480 rerep: 20.6µM*; HT1080 IDH1KD tx: 8.2µM*

How did CCOc1ccc2nc(N(CCN(C)C)C(=O)c3cc4ccccc4cc3OC)sc2c1 do in these assays?
MCF10A rerep: 1.7%; KB-3-1 tox: inconclusive; KB-V1 cytotox: inconclusive; HT1080-NT tox: -2.2%; SW480 rerep: 115.8%; HT1080 IDH1KD tx: -10.6%

What do the screens show for `CSc1cccc(NC(=O)N2CCN(S(=O)(=O)c3ccc4c(ccn4C)c3)CC2)c1`?
KB-3-1 tox: inactive; KB-V1 cytotox: inactive

How did CC(C)CC(=O)n1nc(-c2ccco2)nc1NCc1ccc(Cl)cc1 do in these assays?
KB-3-1 tox: inactive; KB-V1 cytotox: inactive

How did COc1ccc(C(=O)c2coc3ccc(OC(C)=O)cc23)cc1 do in these assays?
MCF10A rerep: -8.8%; KB-3-1 tox: inactive; KB-V1 cytotox: inactive; HT1080-NT tox: -3.5%; SW480 rerep: -1.5%; HT1080 IDH1KD tx: -8.9%

What do the screens show for `COc1ccc(Cn2ccc3nc(C)c(C(=O)Nc4cc(C)cc(C)c4)cc3c2=O)cc1`?
KB-3-1 tox: inactive; KB-V1 cytotox: inactive

Results for CCCc1nc(-c2ccc(-c3ccc(F)cc3)cc2)no1 ?
MCF10A rerep: -0.5%; KB-3-1 tox: inactive; KB-V1 cytotox: 20.6µM*; HT1080-NT tox: 12.2%; SW480 rerep: -3.9%; HT1080 IDH1KD tx: 6.4%

How did Cc1ccc(-c2csc(NC(=O)CSc3nc4ccccc4[nH]3)n2)cc1 do in these assays?
MCF10A rerep: inconclusive; KB-3-1 tox: inactive; KB-V1 cytotox: inactive; HT1080-NT tox: -0.1%; SW480 rerep: -5.0%; HT1080 IDH1KD tx: -20.7%

How did CCOC(=O)c1sc(=N)n(-c2ccc(OC)cc2)c1C do in these assays?
MCF10A rerep: 12.0%; KB-3-1 tox: inactive; KB-V1 cytotox: inactive; HT1080-NT tox: -0.1%; SW480 rerep: 1.6%; HT1080 IDH1KD tx: -1.6%

How did O=C(COc1ccc(Cl)cc1Cl)N/N=C/c1ccc[nH]1 do in these assays?
MCF10A rerep: 11.6µM*; KB-3-1 tox: inactive; KB-V1 cytotox: inactive; HT1080-NT tox: 0.9%; SW480 rerep: -0.2%; HT1080 IDH1KD tx: -1.1%

How did COc1ccc(-c2nn(-c3ccccc3)cc2/C=N/NC(=S)NC(C)C)cc1OC do in these assays?
MCF10A rerep: -31.0%; KB-3-1 tox: inactive; KB-V1 cytotox: inconclusive; HT1080-NT tox: 3.3%; SW480 rerep: inconclusive; HT1080 IDH1KD tx: -7.0%

What do the screens show for `O=C(c1nn(Cc2ccccc2)c(=O)c2ccccc12)N1CCN(c2ccccn2)CC1`?
MCF10A rerep: inconclusive; KB-3-1 tox: inactive; KB-V1 cytotox: 2.31µM*; HT1080-NT tox: -11.3%; SW480 rerep: 3.2%; HT1080 IDH1KD tx: -11.7%

Results for CC1=C(c2ccc(C(C)C)cc2)S(=O)(=O)N=C1N1CCC(C(=O)NCCc2ccco2)CC1 ?
KB-3-1 tox: inactive; KB-V1 cytotox: inactive

Results for Cc1ccnc(NC(=O)/C=C/c2cccs2)c1 ?
MCF10A rerep: inconclusive; KB-3-1 tox: inconclusive; KB-V1 cytotox: 11.6µM*; HT1080-NT tox: inconclusive; SW480 rerep: inconclusive; HT1080 IDH1KD tx: inconclusive

What do the screens show for `Cc1ccc(-c2nc(CS(=O)CC(=O)NC3CC3)c(C)o2)cc1` (centres undefined)?
MCF10A rerep: 20.6µM*; KB-3-1 tox: inactive; KB-V1 cytotox: inactive; HT1080-NT tox: 5.9%; SW480 rerep: -1.6%; HT1080 IDH1KD tx: 9.7%

What do the screens show for `O=C(NCc1cccnc1)c1ccc(NC(=O)c2ccc(Br)cc2)cc1`?
MCF10A rerep: 11.9%; KB-3-1 tox: inactive; KB-V1 cytotox: inactive; HT1080-NT tox: 11.6µM*; SW480 rerep: -3.4%; HT1080 IDH1KD tx: 5.8µM*

What do the screens show for `CC1CCN(C(=O)C(NS(=O)(=O)c2cccc3nsnc23)C(C)C)CC1` (centres undefined)?
MCF10A rerep: 4.0%; KB-3-1 tox: inactive; KB-V1 cytotox: inactive; HT1080-NT tox: -0.4%; SW480 rerep: -22.3%; HT1080 IDH1KD tx: -4.5%

What do the screens show for `COc1ccc(CCNC(=O)CCCn2c(=O)c3ccccc3n(Cc3ccccc3)c2=O)cc1OC`?
KB-3-1 tox: inactive; KB-V1 cytotox: inactive

What do the screens show for `CCCCN1CCCc2cc(CN(CCCN3CCOCC3)C(=O)Nc3ccc(CC)cc3)ccc21`?
KB-3-1 tox: inactive; KB-V1 cytotox: inactive

What do the screens show for `N#Cc1cccc(NC(=O)CCNS(=O)(=O)c2ccc3c(c2)CCN3C(=O)C2CC2)c1`?
KB-3-1 tox: inactive; KB-V1 cytotox: inconclusive
